“And” between values parts separate entries of the source, which are not always exact repeats. Equal entries are not always repeated. Inconclusive results are not listed. The source made the active and inactive calls. Unless noted, calls come from the whole dose curve; as a rule, active = well fitted curve in the direction sought with a large enough effect; inconclusive = small, poorly fitted or top-dose-only effect, or another doubt; inactive = no such curve, though single readings can be large; an effect the other way counts as inactive or inconclusive. Numbered stars: 1 amine (or outer) side, 2 acyl side, 3 side chain; on linkers, the order of the positions; unused ones are H or OH. Bridge positions count the residues as written; N and C are the ends. Square brackets hold non-standard residues; d marks the D form. Peptide text beside a SMILES is read from it. I, II: the chains in the order shown. Actinocin(9to1) = Cc1c2oc3c(C)ccc(C(=O)[*:1])c3nc-2c(C(=O)[*:2])c(N)c1=O; NMeV = CN[C@H](C(=O)O)C(C)C; Sar = CNCC(=O)O
Legend:
[1] = qHTS assay for small molecule agonists of the antioxidant response element (ARE) signaling pathway (AID 651741; active = well fitted activation curve with a large enough effect in the signal ratio; the % refers to the signal ratio; note: potency is the fitted concentration of half-maximal effect; for activation: % of control where 0% means no effect); settings: HepG2 ARE-bla reporter, beta-lactamase FRET ratio, 16 h; series mostly up to 96 µM
How it was run: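 HepG2 ARE-bla cells plated at 2,000 cells/well and incubated 5 h at 37 C/5% CO2 received 23 nL compound in DMSO. After 16 h at 37 C, LiveBLAzer B/G FRET substrate was applied for 2 h at room temperature and fluorescence read.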

[2] = qHTS assay for small molecule activators of the p53 signaling pathway (AID 651743; active = well fitted activation curve with a large enough effect in the signal ratio, not every such curve was filed as active; the % refers to the signal ratio; note: potency is the fitted concentration of half-maximal effect; for activation: % of control where 0% means no effect); settings: HCT-116 p53RE-bla, beta-lactamase FRET ratio, 16 h; activation: stronger effect = higher value
How it was run: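 HCT-116 p53RE-bla, 4,000 cells/well; 5 h settle; cpd/DMSO 16 h, 37 C; LiveBLAzer B/G 2 h RT; fluorescence intensity.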

[3] = qHTS assay for environmental chemicals that activate the Aryl hydrocarbon Receptor (AhR) signaling pathway (AID 651777); settings: 1A2-DRE human hepatoma cells, luciferase, 24 h; activation: stronger effect = higher value; note: nearly all actives have a fitted effect of over 15% in size; note: potency is the fitted concentration of half-maximal effect; for activation: % of control where 0% means no effect
How it was run: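 Luminescence read-out: One-Glo added for 30 min at RT after 24 hr compound treatment (37 C, 5% CO2) of human hepatoma cells expressing a DRE/CYP1A2 promoter–luciferase reporter; increased signal indicates AhR activation.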

[4] = target: Peroxisome proliferator-activated receptor alpha (Homo sapiens) (UniProt Q07869); assay: qHTS assay for small molecule agonists of the peroxisome proliferator-activated receptor alpha (PPARalpha) signaling pathway (AID 651778); settings: PathHunter PPARalpha complementation, chemiluminescence, 6 h; max response: stronger effect = higher value; note: potency is the fitted concentration of half-maximal effect; for max response: % of control where 0% means no effect
How it was run: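 Enzyme-fragment complementation assay in which ligand-bound PPARalpha translocates and forms an active enzyme that generates chemiluminescence. Cells were plated overnight, exposed to compound for 6 hr at 37 C, and then given detection reagent for 60 min at room temperature.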

[5] = target: Tumor necrosis factor (Homo sapiens) (UniProt P01375); assay: qHTS assay to identify small molecules that stimulate Tumor Necrosis Factor-alpha (TNF-alpha) secretion (AID 651757; active = well fitted curve in the direction sought with a large enough effect in the signal ratio; the % refers to the signal ratio; note: 0% is about no effect); settings: Human cells, HTRF 665/615 ratio; series mostly up to 92.2 µM
How it was run: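 THP-1 cells were exposed to compounds for 17 hrs at 37 C, after which secreted TNF-alpha was measured by homogeneous HTRF (TR-FRET) using cryptate- and XL665-labeled anti-TNF-alpha antibodies, read after 3 hr at room temperature.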

[6] = qHTS assay to identify small molecules that stimulate interleukin-8 (IL-8) secretion (AID 651758; active = well fitted activation curve with a large enough effect in the signal ratio; the % refers to the signal ratio; note: 0% is about no effect); settings: HTRF ratio (665/615); series mostly up to 92.2 µM
How it was run: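 THP-1 cells (2000/well) exposed to compound 16 h at 37 C; secreted IL-8 then detected by HTRF with cryptate- and XL665-labelled anti-IL-8 antibody pair after 1-3 h at room temperature.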

[7] = target: Nuclear receptor ROR-gamma (Homo sapiens) (UniProt P51449); assay: qHTS assay for small molecule antagonists of the retinoid-related orphan receptor gamma (ROR-gamma) signaling pathway (AID 651802); settings: ROR-gamma antagonist cell reporter assay; series mostly up to 92.2 µM; note: nearly all actives have a fitted effect of over 60% in size; note: potency is the fitted concentration of half-maximal effect
How it was run: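 CHO cells carrying TET-inducible ROR-gamma and an ROR response element–luciferase reporter were exposed to compound, then induced with doxycycline. After 16hr at 37C, luminescence was read; lower signal indicates antagonism.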

[8] = qHTS assay for small molecule disruptors of the mitochondrial membrane potential - 5 hr assay (AID 651755; calls by dose curve; note: nearly all actives have a fitted effect of over 40% in size; note: potency is the fitted concentration of half-maximal effect); settings: JC-1-type ratio dye; series mostly up to 92.2 µM
How it was run: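 HepG2 cells (2,000/well), attached overnight, exposed to compound 5 hr at 37C, then Mito-MPS dye 30 min. Fluorescence read for monomers (490/535 nm) and aggregates (540/590 nm).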

[9] = qHTS assay for small molecule activators of the nuclear factor-kappa B (NF-kB) signaling pathway (AID 651749; active = well fitted activation curve with a large enough effect in the signal ratio; the % refers to the signal ratio; note: % of control where 0% means no effect); settings: NF-kB-bla ME-180 cells, beta-lactamase FRET ratio, 16 h; stronger effect = higher value
How it was run: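 Incubation lasted 16 hr at 37C in 5% CO2 after 23 nL compound addition to ME-180 NF-kB-bla cells. Activation appears as beta-lactamase-mediated FRET loss.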

[10] = Cytotoxicity counterscreen for NFkB agonists and antagonists (AID 624476); settings: NFkB reporter cell line viability counterscreen; series mostly up to 92.2 µM; note: potency is the fitted concentration of half-maximal effect
[11] = qHTS Assay for Identification of Small Molecule Agonists for NFkB Signaling Pathway. (AID 624478); settings: NFkB pathway reporter cell assay, agonist mode, cells co-stimulated with 10 pM TNF alpha; series mostly up to 46.1 µM; note: 0% is about no effect
How it was run: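 NFkB-bla ME-180 cells (beta-lactamase reporter under NFkB response element) were plated overnight, treated with compound plus TNF alpha at 10 pM final (its EC50) for 5 hrs at 37 C, then loaded with LiveBLAzer substrate for 2 hrs.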

[12] = qHTS Assay for Identification of Small Molecule Antagonists for NFkB Signaling Pathway. (AID 624479; calls by dose curve; note: potency is the fitted concentration of half-maximal effect); settings: NFkB pathway reporter cell assay, antagonist mode; series mostly up to 76.6 µM
[13] = Cell Proliferation Assay against the TMD8 Cell Line (AID 651645); settings: TMD8 DLBCL cell line proliferation/viability; at 46.1 µM (top of the series) unless noted;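 note: cells exposed to compound for 48 h before reading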
How it was run: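 TMD8 ABC DLBCL cells, 500 per well in phenol red-free RPMI with 5% FBS, were treated with compound by pin transfer and incubated 48 hours at 37C, 5% CO2. Viability was read by CellTiter-Glo luminescence, normalised to DMSO (100%) and 9.2 uM bortezomib (0%).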

[14] = Cell Proliferation Assay against the HBL1 Cell Line (AID 651646); settings: HBL1 DLBCL cells; at 92.2 µM (top of the series) unless noted;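 note: cells exposed to compound for 48 h before reading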
How it was run: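 HBL1 ABC DLBCL cells, 500/well in RPMI with 5% FBS, treated for 48 h at 37C. Viability read by CellTiter-Glo luminescence, normalized to DMSO as 100% and 9.2 uM bortezomib as 0%.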

[15] = Cell Proliferation Assay against the TMD8 Cell Line (Caspase readout at 16 hrs) (AID 651712); settings: TMD8 lymphoma cells, caspase activation luminescence; note: potency is the fitted concentration of half-maximal effect
How it was run: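 TMD8 cells in RPMI with 5% FBS were treated with compound for 16 h at 37 C, then caspase 3/7 activation was read by Caspase-Glo luminescence. Percent activity was scaled to DMSO (0%) and 9.2 uM bortezomib final (100%).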

[16] = Cell Proliferation Assay against the TMD8 Cell Line (Caspase readout at 8 hrs) (AID 651713); settings: TMD8 lymphoma cells, caspase activation luminescence; series mostly up to 46.1 µM; note: potency is the fitted concentration of half-maximal effect
How it was run: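 TMD8 cells (500/well) in phenol red-free RPMI with 5% FBS were treated with compounds for 8 h at 37C, 5% CO2. Caspase-Glo 3/7 luminescence was read after 15 min at room temperature and normalised to DMSO (0%) and 9.2 uM bortezomib (100%).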

[17] = target: Tumor susceptibility gene 101 protein (Homo sapiens) (UniProt Q99816); assay: qHTS Assay for Iinhibitors of HIV-1 Budding by Blocking the Interaction of PTAP/TSG101: Hit Validation (AID 651600); settings: PTAP peptide/TSG101 UEV interaction, biochemical assay; note: potency is the fitted concentration of half-maximal effect; nearly all actives have a fitted effect of over 70% in size
How it was run: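 Fluorescence polarization binding assay: Tsg101 binding domain (10 uM final) pre-dispensed with compounds, then FITC-labeled PTAP-motif peptide (50 nM final) added; 20 min at r.t. in HEPES pH 7.5 buffer with NaCl, Tween 20, EDTA, TCEP.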

Tumor necrosis factor (Homo sapiens), sequence (P01375 whole entry, looked up): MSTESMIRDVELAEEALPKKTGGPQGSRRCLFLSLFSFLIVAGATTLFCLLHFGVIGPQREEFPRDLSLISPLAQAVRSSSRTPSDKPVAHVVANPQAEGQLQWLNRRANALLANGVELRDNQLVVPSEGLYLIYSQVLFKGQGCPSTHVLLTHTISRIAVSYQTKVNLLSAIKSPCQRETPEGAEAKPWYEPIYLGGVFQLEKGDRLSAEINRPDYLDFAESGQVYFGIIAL
Peroxisome proliferator-activated receptor alpha (Homo sapiens), sequence (Q07869 whole entry, looked up, the tested form may be a part): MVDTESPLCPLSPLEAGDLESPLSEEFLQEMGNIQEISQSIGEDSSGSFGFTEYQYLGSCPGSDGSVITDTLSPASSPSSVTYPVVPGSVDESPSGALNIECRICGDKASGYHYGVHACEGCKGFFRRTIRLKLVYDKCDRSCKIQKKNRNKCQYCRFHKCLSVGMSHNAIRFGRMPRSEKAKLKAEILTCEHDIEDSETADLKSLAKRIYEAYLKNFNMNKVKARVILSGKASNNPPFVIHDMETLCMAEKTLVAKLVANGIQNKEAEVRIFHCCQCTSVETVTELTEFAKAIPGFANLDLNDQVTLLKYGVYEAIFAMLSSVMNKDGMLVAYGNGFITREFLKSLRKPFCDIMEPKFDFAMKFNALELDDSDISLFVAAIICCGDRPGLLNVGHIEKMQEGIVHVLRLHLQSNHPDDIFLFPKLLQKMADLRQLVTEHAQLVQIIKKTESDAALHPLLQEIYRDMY
Nuclear receptor ROR-gamma (Homo sapiens), sequence (P51449 whole entry, looked up): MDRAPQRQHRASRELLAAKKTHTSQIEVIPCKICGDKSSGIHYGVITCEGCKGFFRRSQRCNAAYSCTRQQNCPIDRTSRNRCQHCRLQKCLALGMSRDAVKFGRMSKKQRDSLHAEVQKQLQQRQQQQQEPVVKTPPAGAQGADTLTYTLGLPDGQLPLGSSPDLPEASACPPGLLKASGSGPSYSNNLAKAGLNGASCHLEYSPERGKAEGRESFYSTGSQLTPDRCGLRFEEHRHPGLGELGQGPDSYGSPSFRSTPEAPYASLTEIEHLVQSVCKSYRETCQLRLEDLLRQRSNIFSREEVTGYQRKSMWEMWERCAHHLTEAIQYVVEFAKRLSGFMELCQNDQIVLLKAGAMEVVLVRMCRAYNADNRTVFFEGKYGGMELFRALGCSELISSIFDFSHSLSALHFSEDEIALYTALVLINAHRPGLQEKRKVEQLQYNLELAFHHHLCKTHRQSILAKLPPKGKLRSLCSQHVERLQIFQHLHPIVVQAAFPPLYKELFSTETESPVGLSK
Tumor susceptibility gene 101 protein (Homo sapiens), sequence (Q99816 whole entry, looked up, the tested form may be a part): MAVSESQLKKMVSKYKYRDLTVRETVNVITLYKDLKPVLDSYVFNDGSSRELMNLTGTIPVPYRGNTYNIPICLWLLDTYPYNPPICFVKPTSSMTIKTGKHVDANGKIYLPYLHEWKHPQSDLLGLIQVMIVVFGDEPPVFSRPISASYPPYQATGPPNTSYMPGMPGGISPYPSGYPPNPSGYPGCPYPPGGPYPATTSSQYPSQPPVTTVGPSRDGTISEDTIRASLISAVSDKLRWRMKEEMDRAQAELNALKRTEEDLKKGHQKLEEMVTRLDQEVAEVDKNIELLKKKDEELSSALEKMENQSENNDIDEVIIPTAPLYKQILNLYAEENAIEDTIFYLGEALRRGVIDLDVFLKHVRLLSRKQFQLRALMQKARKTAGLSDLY

CC(C)(Oc1ccc(Cl)cc1)C(=O)O
inactive: Potency [1] | activation [2] 0.845% | activation [3] -2.05% | max response [4] 8.18%

CC/C(=C(/CC)c1ccc(O)cc1)c1ccc(O)cc1
inactive: activation [2] 37.6% | outcome [5] | activation [3] -2.75% and -1.46% | max response [4] -0.699% and -4.24%
active: Potency [1] 24.3 µM and 29.8 µM

Oc1c(I)cc(Cl)c2cccnc12
active: Potency [1] 26.6 µM | Potency [3] 44.7 µM | Potency [7] 23.7 µM
inactive: activation [2] 24.3% | outcome [5] | Potency [6] | max response [4] 1.34%

CC(C)(C)CC(C)(C)c1ccc(OCCOCC[N+](C)(C)Cc2ccccc2)cc1
inactive: activation [2] 20.5% | Potency [8] | outcome [5] | activation [3] 2.85% and 2.84% | max response [4] -0.283% and 4.47%

Cc1cc(=O)n(-c2ccccc2)n1C
inactive: Potency [1] | activation [2] 0.703% | activation [9] -1.22% | activation [3] -0.814% | max response [4] 0.347%

O=C1OC(c2ccc(O)cc2)(c2ccc(O)cc2)c2ccccc21
inactive: Potency [1] | activation [2] 9.17% and -8.34% | activation [9] -1.2% and -2.62% | outcome [5] | Potency [6] | max response [4] -2.04% and -2.85%
active: Potency [7] 66.8 µM

CC(O)C(=O)O (stereo unspecified)
inactive: Potency [1] | activation [2] -0.0251% | activation [9] -0.579% | Potency [8] | outcome [5] | Potency [6] | activation [3] -0.164% | max response [4] -0.871% | Potency [7]

Cc1c2oc3c(C)ccc(C(=O)N[C@@H]4C(=O)N[C@H](C(C)C)C(=O)N5CCC[C@H]5C(=O)N(C)CC(=O)N(C)[C@@H](C(C)C)C(=O)O[C@@H]4C)c3nc-2c(C(=O)N[C@@H]2C(=O)N[C@H](C(C)C)C(=O)N3CCC[C@H]3C(=O)N(C)CC(=O)N(C)[C@@H](C(C)C)C(=O)O[C@@H]2C)c(N)c1=O (I: T[dV]P[Sar][NMeV] / II: T[dV]P[Sar][NMeV]; ester I:1-I:C, II:1-II:C; linker I:N-II:N via Actinocin(9to1))
inactive: activation [2] -13% | Potency [8] | outcome [5] | activation [3] 1.62% and 1.67% | max response [4] -5.12% and -0.626%
active: Potency [7] 0.0266 µM

O=c1ccc2ccccc2o1
active: Potency [1] 501 µM
inactive: activation [2] -4.62% and -2.73% and -3.41% | activation [9] -0.596% and -0.85% and -2.41% | outcome [5] | Potency [6] | activation [3] -0.0038% and -0.214% and 9.96% | max response [4] -5.67% and -0.649% and -3.56% | Potency [7]

CC(=O)O[C@]1(C(C)=O)CC[C@H]2[C@@H]3C[C@H](C)C4=CC(=O)CC[C@]4(C)[C@H]3CC[C@@]21C
inactive: activation [2] -2.08% and -7.09% | activation [9] -2.22% and -5.39% | outcome [5] | activation [3] 0.858% and 1.58% | max response [4] 0.549% and -0.24%
active: Potency [1] 27.3 µM | Potency [7] 16.8 µM

O=C(O)CCCCC(=O)O
inactive: Potency [1] | activation [2] -1.12% | activation [9] 1% | outcome [5] | Potency [6] | activation [3] 0.177% | max response [4] -5.15%

CC(=O)Oc1ccc(C(c2ccc(OC(C)=O)cc2)c2ccccn2)cc1
inactive: activation [2] 13.1% | Potency [8] | outcome [5] | activation [3] 0.887% | max response [4] -4.57% | Potency [7]

Nc1ccc(C(=O)O)cc1
inactive: Potency [1] | activation [2] -1.83% | activation [9] 0.93% | outcome [5] | Potency [6] | activation [3] -0.596% | max response [4] 2.41% | Potency [7]

C=C(CC)C(=O)c1ccc(OCC(=O)O)c(Cl)c1Cl
inactive: outcome [5] | activation [3] 2.74% | max response [4] -4.86%
active: Potency [1] 2.37 µM | Potency [7] 37.6 µM

COc1cccc2c1C(=O)c1c(O)c3c(c(O)c1C2=O)C[C@@](O)(C(=O)CO)C[C@@H]3O[C@H]1C[C@H](N)[C@H](O)[C@H](C)O1
active: Potency [10] 0.0332 µM | Potency [12] 6.68 µM | Potency [15] 0.0372 µM | Potency [16] 3.32 µM | Potency [2] 1.58 µM | Potency [8] 2.66 µM
0.7%: viability (% of control) [13]
20.5% [at 46.1 µM]: viability, percent of control [14]
inactive: outcome [11] | activation [9] -4.76% | activation [3] 1.88% | max response [4] -6.93% and -6.66%

CN(C)C(=S)SC(=S)N(C)C
inactive: activation [2] -1.54% | activation [9] -1.81% | activation [3] -0.314% | max response [4] 0.0294%

COC1=CC(=O)C[C@@H](C)[C@]12Oc1c(Cl)c(OC)cc(OC)c1C2=O
inactive: activation [9] -1.44% | Potency [8] | Potency [6] | activation [3] 0.113% | max response [4] 2.03%

NC(=NCCCCCCN=C(N)/N=C(\N)Nc1ccc(Cl)cc1)/N=C(\N)Nc1ccc(Cl)cc1
inactive: outcome [5] | activation [3] 2.77% and -7.14% and -8.81% | max response [4] 3.51% and 6.34% and -1.99%
active: Potency [7] 26.6 µM

Oc1c(Cl)cc(Cl)cc1Sc1cc(Cl)cc(Cl)c1O
active: Potency [2] 7.94 µM and 14.1 µM | Potency [8] 13.3 µM | Potency [4] 28.2 µM and 25.1 µM | Potency [7] 4.73 µM
inactive: outcome [5] | activation [3] 4.24% and -3.25%

COc1cccc2c1C(=O)c1c(O)c3c(c(O)c1C2=O)C[C@@](O)(C(C)=O)C[C@@H]3O[C@H]1C[C@H](N)[C@H](O)[C@H](C)O1
inactive: max response [4] -9.3%
active: Potency [17] 16.3 µM | Potency [8] 5.96 µM | Potency [7] 18.8 µM

Oc1ccc(Cl)cc1Sc1cc(Cl)ccc1O
inactive: outcome [5] | Potency [6] | activation [3] 6.02% | max response [4] 18%

CC(O)(P(=O)(O)O)P(=O)(O)O
inactive: Potency [1] | activation [3] 0.149% | max response [4] 0.583%

From PubChem BioAssay (NCATS)
